Data reported in PubChem BioAssay (NCI).
Several values for one entry are separate records, joined by “and”; a condition that tells them apart may be missing. Equal entries are not always repeated. This is part of a sample that, as a whole, favours compounds with a hit. Of some 83,000 tested, about 20% had one in any assay.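 For each line, cells grew in 96-well plates with the test compound present at a single concentration for 48 hours.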 Activity calls are given as the source filed them. The calls were made as follows: active = growth percent below 10; inactive = the rest.

system: UACC-62 melanoma; experiment: NCI-60 one-dose screen, 48 h (100 = growth as untreated, 0 = no growth, -100 = all killed); settings: 10 µM unless noted

Row | Structure (SMILES) | growth
1 | Cc1ccc(NC2=N/C(=C/c3ccccc3)C(Cl)=N2)cc1 | 27.6% [100 µM] (inactive) and 12% [100 µM] (inactive)
2 | COc1cc(Oc2c(C)c(Cl)c(OC)c(Cl)c2OC)c2c(c1Cl)COC2=O | -38% [100 µM] (active) and -9.28% [100 µM] (active)
3 | Cc1cc2nn(C3CCCO3)nc2cc1C (stereo unspecified) | 70.8% [100 µM] (inactive) and 101% [100 µM] (inactive)
4 | CCOC(=O)COc1cc(-c2ccccc2)nc2cc(F)ccc12 | 67.3% [100 µM] (inactive) and 60.3% [100 µM] (inactive)
5 | Cc1cc(S(=O)(=O)O)c(NC(=O)c2oc3cc(O)ccc3c(=O)c2C)cc1Cl | 85.1% [100 µM] (inactive) and 89.4% [100 µM] (inactive)
6 | COc1cc2c(cc1C1COc3cc4occc4cc3C1=O)OCO2 (stereo unspecified) | 62.1% [100 µM] (inactive) and 73.4% [100 µM] (inactive)
7 | O=C1c2ccccc2-c2c1c1ccccc1c(=O)n2-c1cccnc1 | 35.8% [100 µM] (inactive) and 0.376% [100 µM] (active)

system: TK-10 renal; experiment: as above; settings: 10 µM unless noted

Row | Structure (SMILES) | growth
8 | COC(=O)/C(=N\NC(=S)NN)C(C(=O)OC)C(=O)C(=O)Nc1cccc(C(F)(F)F)c1 (stereo unspecified) | 155% [100 µM] (inactive) and 108% [100 µM] (inactive)
9 | COC(=O)c1ccc(NC(=O)O/N=C(\Cl)C(C)C)cc1 | -100% [100 µM] (active)
10 | C=C1C(=O)OC2CC(C)C3(O)CCC(=O)C3(C)CC12 (stereo unspecified) | 39.8% [100 µM] (inactive) and 21.4% [100 µM] (inactive)
11 | COC(=O)C(C(=O)C(=O)Nc1c(C)cccc1C(C)(C)C)c1nc2ccc(Cl)cc2[nH]c1=O (stereo unspecified) | 141% [100 µM] (inactive) and 105% [100 µM] (inactive)
12 | CCCCC1C(=O)N(c2ccc(S(=O)(=O)Nc3ccccn3)cc2)N(c2ccc(O)c(C(=O)O)c2)C1=O (stereo unspecified) | 102% [100 µM] (inactive) and 94.2% [100 µM] (inactive)
13 | COc1ccc(-c2coc3c4c(ccc3c2=O)OCO4)cc1OC | 54.4% [100 µM] (inactive) and 6.05% [100 µM] (active)
14 | C=C(C)C1CC2(C)C(C)CC(OC(=O)/C(C)=C\C)CC2C(OC(=O)/C(C)=C\C)C1O (stereo unspecified) | 34.6% [100 µM] (inactive) and 71% [100 µM] (inactive)
15 | CCOC(=O)c1cc(C)nc2c1c(=O)n(-c1ccccc1)c(=O)n2CCCCN1CCN(c2ncccn2)CC1 | 116% [100 µM] (inactive) and 111% [100 µM] (inactive)
16 | COc1cc([C@H]2OC[C@@H]3C(c4cc(OC)c5c(c4)OCO5)OC[C@H]23)cc(OC)c1OC (stereo partly specified) | 84.5% [100 µM] (inactive) and 28.7% [100 µM] (inactive)
17 | C[C@@H]1CC[C@H]2C(C)(C)[C@H]3C[C@@]12CC[C@@]3(C)O | 87.1% [100 µM] (inactive) and 15.8% [100 µM] (inactive)
18 | COc1ccccc1-c1n[nH]c(-c2ccccc2O)n1 | 84.4% [100 µM] (inactive) and 32.7% [100 µM] (inactive)
19 | CC(C)/C(Cl)=N/OC(=O)Nc1cccc(C(F)(F)F)c1 | -100% [100 µM] (active)
20 | Cc1ccc2c(sc(-c3ccc4c(c3)sc(-c3ccc5c(c3)sc(-c3ccc(N(C)C)cc3)[n+]5C)[n+]4C)[n+]2C)c1S(=O)(=O)O (tested in a mixture with another compound) | 106% [100 µM] (inactive) and 47.3% [100 µM] (inactive)
21 | O=C(Nc1cccc(NC(=O)C(=O)C2CCC3=C(Sc4ccccc4N3)C2=O)n1)C(=O)C1CCC2=C(Sc3ccccc3N2)C1=O (stereo unspecified) | 103% [100 µM] (inactive) and 15.7% [100 µM] (inactive)
22 | COc1ccc2c(c1)N(C(C)=O)CN1C(=O)CCC21 (stereo unspecified) | 93% [100 µM] (inactive) and 101% [100 µM] (inactive)
23 | CC1C2(C)OC(=N)C(C#N)(C(c3cccc([N+](=O)[O-])c3)O2)C1(C#N)C#N (stereo unspecified) | 108% [100 µM] (inactive)
24 | O=C1NC(N/N=C\C(O)C(O)C(O)C(O)CO)=N/C1=C\c1ccc(Cl)cc1 (stereo unspecified) | 47.7% [100 µM] (inactive) and -100% [100 µM] (active)
25 | Cn1c2c(c3ccccc3c1=O)C(=O)c1ccccc1-2 | -92.2% [100 µM] (active) and -100% [100 µM] (active)
26 | C/C(O)=C/c1nc2sc(C)c(C)c2c(=O)s1 | 50.2% [100 µM] (inactive) and 46.7% [100 µM] (inactive)
27 | CCCCCC(O)(CCCCC)CCCCCCCCC1=C(O)c2ccccc2C(=O)C1=O | 0.969% [100 µM] (active) and -7.87% [100 µM] (active)

Row | Structure (SMILES) | growth
28 | Cc1ccc(OCC2OC(n3cnc4nc(N)nc(Cl)c43)CC2Oc2ccc(C)cc2)cc1 (stereo unspecified) | 104% [100 µM] (inactive) and -84.6% [100 µM] (active)
29 | COc1cc2c3cc1Oc1c(OC)c(OC)cc4c1C(Cc1ccc(O)c(c1)-c1cc(ccc1OC)CC3N(C)CC2)N(C)CC4 (stereo unspecified) | -41.8% [100 µM] (active) and -97% [100 µM] (active)
30 | C/C(=C\COc1cc(O)c2c(c1)C(=O)c1cc(C)cc(O)c1C2=O)CCC1OC1(C)C (stereo unspecified) | 42.6% [100 µM] (inactive) and 20.6% [100 µM] (inactive)
31 | COC(=O)C1=CO[C@@H](OC2OC(CO)C(O)C(O)C2O)[C@H]2[C@@H](C)[C@@H](O)[C@@H](O)[C@@H]12 (stereo partly specified) | 102% [100 µM] (inactive) and 98% [100 µM] (inactive)
32 | COc1ccc(C)cc1NC(=S)C#N | 112% [100 µM] (inactive) and 36.2% [100 µM] (inactive)
33 | CCCCCCSC[C@H](OC(C)=O)[C@@H](OC(C)=O)[C@@H](OC(C)=O)[C@@H](COC(C)=O)OC(C)=O | 95.1% [100 µM] (inactive) and 101% [100 µM] (inactive)
34 | O=C1c2ccccc2-c2c1c1ccccc1c(=O)n2CCO | 41.8% [100 µM] (inactive) and 3.35% [100 µM] (active)
35 | O=C1c2cccnc2-c2nccc3ccnc1c23 | -100% [100 µM] (active)
36 | COc1cc2c(cc1-c1coc3cc(O)ccc3c1=O)OCO2 | 81.2% [100 µM] (inactive) and 3.05% [100 µM] (active)
37 | COc1c(O)ccc(C2=Cc3ccc(O)cc3OC2)c1OC | 1.01% [100 µM] (active) and 9.04% [100 µM] (active)
38 | Cc1ccc(OCC2OC(n3cnc4c(Cl)nc(Cl)nc43)CC2Oc2ccc(C)cc2)cc1 (stereo unspecified) | 72.8% [100 µM] (inactive) and -96.1% [100 µM] (active)
39 | C=CC1=C(C)C2=NC1=CC1=NC(=C(CC)/C1=C\O)C=C1N=C3C(=C1C)C(=O)[C@H](C(=O)OC)C3=C1NC(=C2)[C@@H](C)[C@@H]1CCC(=O)O | 3.23% [100 µM] (active) and 7.05% [100 µM] (active)
40 | Cc1ccc(NC2=N/C(=C/c3ccccc3)C(Cl)=N2)cc1 | 82.6% [100 µM] (inactive) and -17.1% [100 µM] (active)
41 | COc1cc(Oc2c(C)c(Cl)c(OC)c(Cl)c2OC)c2c(c1Cl)COC2=O | 20.3% [100 µM] (inactive) and 9.52% [100 µM] (active)
42 | Cc1cc2nn(C3CCCO3)nc2cc1C (stereo unspecified) | 81.3% [100 µM] (inactive) and 101% [100 µM] (inactive)
43 | CCOC(=O)COc1cc(-c2ccccc2)nc2cc(F)ccc12 | 95.9% [100 µM] (inactive) and 90.1% [100 µM] (inactive)
44 | Cc1cc(S(=O)(=O)O)c(NC(=O)c2oc3cc(O)ccc3c(=O)c2C)cc1Cl | 90.8% [100 µM] (inactive) and 91.7% [100 µM] (inactive)
45 | COc1cc2c(cc1C1COc3cc4occc4cc3C1=O)OCO2 (stereo unspecified) | 88.2% [100 µM] (inactive) and 80.4% [100 µM] (inactive)
46 | O=C1c2ccccc2-c2c1c1ccccc1c(=O)n2-c1cccnc1 | 59.8% [100 µM] (inactive) and -34% [100 µM] (active)
